Data reported in PubChem BioAssay.
Values joined by “and” are separate entries in the source; they are usually repeats but may differ in a detail not shown here. Equal entries are not always repeated. Active and inactive are the calls of the source. Unless noted, no rule for the calls is given here.

Columns and labels:
[1] = tested on: Wnt5a (protein binding on small-molecule microarray); experiment: small molecules binding Wnt5a protein – biophysical, small-molecule microarray, 635/667 nm fluorescence, primary screen (AID 1142); conditions: 635 nm fluorescence, higher = more signal;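 also: fluorescence read at 667 nm with signal to noise per printed feature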
[2] = ATP-based viability of Huh7 replicon cells – cell-based, CellTiter-Glo luminescence, basal, 48 h, cytotoxicity control for HCV replication inhibitor project, primary screen (AID 1143); conditions: higher = more signal, called active from +8 up or from −8 down;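 also: Huh7 hepatoma cells carrying a hepatitis C replication reporter with no stimulus; test concentration not given here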
[3] = Pseudomonas biofilm growth suppression – PAO1 strain, BacTiter-Glo luminescence, LB-PBS, primary screen (AID 1144); conditions: P. aeruginosa PAO1 biofilm, 12 h, higher = more signal
[4] = basal CRE-LacZ reporter activity in PC12 – cell-based, unstimulated, primary screen (AID 1145); conditions: no forskolin, luminescence, 4.5 h, higher = more signal, called active from +8 up or from −8 down
[5] = forskolin-driven CRE-LacZ activity in PC12 – cell-based, CRE-LacZ reporter, forskolin-stimulated, primary screen (AID 1146); conditions: luminescence, 4.5 h, higher = more signal, called active from +8 up or from −8 down;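 also: PC12 cells with 6xCRE LacZ reporter stimulated by forskolin 10 µM; beta-galactosidase reporter signal reflecting CREB driven transcription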
[6] = target: Streptavidin (Streptomyces avidinii) (UniProt P22629); experiment: compounds binding control protein streptavidin – biophysical, small-molecule microarray, 635/667 nm fluorescence, artefact control for SMM compound annotation, primary screen (AID 1147); conditions: higher = more signal;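 also: signal reflects streptavidin binding to arrayed compounds as a control protein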
Streptavidin (Streptomyces avidinii), sequence (P22629 whole entry, looked up): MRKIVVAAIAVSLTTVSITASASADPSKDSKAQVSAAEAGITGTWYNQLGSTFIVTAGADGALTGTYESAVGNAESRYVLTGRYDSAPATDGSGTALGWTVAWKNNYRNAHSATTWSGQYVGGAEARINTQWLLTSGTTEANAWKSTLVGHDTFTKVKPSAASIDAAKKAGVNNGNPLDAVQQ

[7] = probe aInhba binding on compound microarray – biochemical, small-molecule microarray, 635/667 nm fluorescence, primary screen (AID 1148); conditions: higher = more signal;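 also: score merges 667nm spot fluorescence with signal-to-noise for antibody binding to printed compounds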
[8] = target: Torsin-1A (Homo sapiens) (UniProt O14656); experiment: TOR1A wild-type binding on microarray – cell lysate, small-molecule microarray, lysate, 635/667 nm, primary screen (AID 1149); conditions: COS7 hTOR1A-WT lysate, 635 nm fluorescence, higher = more signal
Torsin-1A (Homo sapiens), sequence (O14656 whole entry, looked up): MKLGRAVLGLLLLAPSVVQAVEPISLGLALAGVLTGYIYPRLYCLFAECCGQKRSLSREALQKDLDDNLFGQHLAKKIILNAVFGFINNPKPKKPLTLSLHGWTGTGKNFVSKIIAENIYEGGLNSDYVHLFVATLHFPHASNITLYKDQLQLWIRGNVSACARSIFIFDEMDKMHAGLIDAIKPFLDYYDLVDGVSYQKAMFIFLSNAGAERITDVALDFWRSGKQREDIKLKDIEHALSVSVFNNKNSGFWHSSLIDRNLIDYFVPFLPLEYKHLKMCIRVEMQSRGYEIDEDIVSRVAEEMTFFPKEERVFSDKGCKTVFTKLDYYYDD

[9] = target: Torsin-1A (Homo sapiens) (UniProt O14656); experiment: torsin A mutant lysate binding on microarrays – cell lysate, small-molecule microarray, COS7 lysate, 635/667 nm fluorescence, primary screen (AID 1150); conditions: COS7 hTOR1A mutant lysate, 635 nm fluorescence, higher = more signal;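 also: score pools 667 nm emission and signal to noise measuring lysate protein binding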
[10] = tested on: Sonic hedgehog protein (Shh); experiment: Sonic hedgehog microarray binding compounds – biochemical, small-molecule microarray, 635/667 nm fluorescence, primary screen (AID 1151); conditions: 635 nm fluorescence, higher = more signal;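 also: Shh protein binding to compounds spotted on small-molecule microarray slides; score combines spot fluorescence intensity with signal-to-noise across triplicate slides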
[11] = optical density shifts of acrAB sulA E. coli – strain DRC41, OD650, 48 h, E. coli filamentation inducer project, primary screen (AID 1152); conditions: higher = more signal, called active from +8 up or from −8 down;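 also: E. coli MC1000 strain DRC41 lacking acrAB efflux pump and sulA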
[12] = probe aLefty1 binding on compound microarray – biochemical, small-molecule microarray, 635/667 nm fluorescence, primary screen (AID 1153); conditions: higher = more signal;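 also: score merges spot fluorescence with signal-to-noise ratio from the scanned slide images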
[13] = plasmodial surface anion channel blockers, osmotic lysis – cell-based, P. falciparum Indochina, OD700, 1 h, primary screen (AID 1154); conditions: P. falciparum Indochina infected RBC osmotic lysis, higher = more signal, called active from +8 up or from −8 down
[14] = plasmodial surface anion channel blockers, osmotic lysis – cell-based, P. falciparum Indochina, OD700, 2 h, primary screen (AID 1155);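 also: lysis reports solute entry through the parasite surface anion channel PSAC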; conditions: P. falciparum Indochina infected erythrocytes, higher = more signal, called active from +8 up or from −8 down
[15] = changes in parasitized red cell lysis, either direction – P. falciparum Indochina, OD700, 3 h, PSAC antagonist project, primary screen (AID 1156); conditions: P. falciparum-infected erythrocytes, osmotic lysis, higher = more signal, called active from +8 up or from −8 down
[16] = plasmodial surface anion channel blockers, osmotic lysis – cell-based, P. falciparum Indochina, OD700, 18 h, primary screen (AID 1157); conditions: P. falciparum Indochina infected erythrocytes, osmotic lysis OD700, 18 h; higher = more signal, called active from +8 up or from −8 down
[17] = S6 kinase pathway phospho-S6 level changes – cell-based, A549, cytoblot, luminescence, serum-stimulated, primary screen (AID 1158); conditions: 5 h, higher = more signal;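 also: serum-stimulated A549 lung adenocarcinoma cells; signal is phosphorylated S6 detected by cytoblot immunostaining with HRP secondary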
[18] = target: NADPH oxidase 2 (Homo sapiens) (UniProt P04839); experiment: compounds shifting NOX2 Amplex Red fluorescence – cell-based, HEK293-NOX2, PMA-stimulated, NOX inhibitor project, primary screen (AID 1159); conditions: 45 min, higher = more signal, called active from +8 up or from −8 down; also: test concentration not given here
NADPH oxidase 2 (Homo sapiens), sequence (P04839 whole entry, looked up): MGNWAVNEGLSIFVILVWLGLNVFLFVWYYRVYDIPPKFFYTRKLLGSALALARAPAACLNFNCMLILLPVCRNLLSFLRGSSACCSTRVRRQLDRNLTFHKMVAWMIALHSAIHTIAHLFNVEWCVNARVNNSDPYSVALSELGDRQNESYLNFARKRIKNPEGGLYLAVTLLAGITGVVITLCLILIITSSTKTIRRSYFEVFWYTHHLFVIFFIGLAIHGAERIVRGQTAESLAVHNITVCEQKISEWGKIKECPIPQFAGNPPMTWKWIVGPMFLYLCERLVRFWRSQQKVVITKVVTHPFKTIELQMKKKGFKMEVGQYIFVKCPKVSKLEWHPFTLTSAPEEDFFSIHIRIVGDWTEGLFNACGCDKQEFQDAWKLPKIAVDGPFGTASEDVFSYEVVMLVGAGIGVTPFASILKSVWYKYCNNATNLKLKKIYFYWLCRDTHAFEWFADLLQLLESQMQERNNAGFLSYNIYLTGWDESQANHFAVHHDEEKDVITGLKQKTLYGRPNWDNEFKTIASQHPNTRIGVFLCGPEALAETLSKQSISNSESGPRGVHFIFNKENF

[19] = target: NADPH oxidase 4 (Homo sapiens) (UniProt Q9NPH5); experiment: compounds shifting NOX4 Amplex Red fluorescence – cell-based, HEK293-NOX4, tetracycline-induced, NOX inhibitor project, primary screen (AID 1160); conditions: HEK293-NOX4, Amplex Red H2O2 fluorescence, 45 min; higher = more signal, called active from +8 up or from −8 down
NADPH oxidase 4 (Homo sapiens), sequence (Q9NPH5 whole entry, looked up): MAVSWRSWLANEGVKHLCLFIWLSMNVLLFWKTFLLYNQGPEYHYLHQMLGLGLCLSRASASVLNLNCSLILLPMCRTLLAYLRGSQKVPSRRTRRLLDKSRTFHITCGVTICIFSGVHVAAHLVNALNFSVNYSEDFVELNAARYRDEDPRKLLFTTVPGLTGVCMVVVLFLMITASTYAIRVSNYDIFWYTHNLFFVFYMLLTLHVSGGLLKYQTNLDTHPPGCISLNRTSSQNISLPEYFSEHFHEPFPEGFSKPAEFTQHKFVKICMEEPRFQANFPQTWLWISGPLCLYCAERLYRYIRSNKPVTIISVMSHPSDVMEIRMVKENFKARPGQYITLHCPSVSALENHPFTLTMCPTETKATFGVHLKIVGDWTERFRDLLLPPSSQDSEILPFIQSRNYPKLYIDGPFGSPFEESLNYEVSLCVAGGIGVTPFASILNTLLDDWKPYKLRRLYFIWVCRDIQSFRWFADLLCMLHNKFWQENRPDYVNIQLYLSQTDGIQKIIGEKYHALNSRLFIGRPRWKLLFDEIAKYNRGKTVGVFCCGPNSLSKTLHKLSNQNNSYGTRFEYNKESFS

[20] = target: NADPH oxidase 5 (Homo sapiens) (UniProt Q96PH1); experiment: compounds shifting NOX5 Amplex Red fluorescence – cell-based, HEK293-NOX5, NOX inhibitor project, primary screen (AID 1161); conditions: HEK293-NOX5, ionomycin, 45 min, higher = more signal
NADPH oxidase 5 (Homo sapiens), sequence (Q96PH1 whole entry, looked up): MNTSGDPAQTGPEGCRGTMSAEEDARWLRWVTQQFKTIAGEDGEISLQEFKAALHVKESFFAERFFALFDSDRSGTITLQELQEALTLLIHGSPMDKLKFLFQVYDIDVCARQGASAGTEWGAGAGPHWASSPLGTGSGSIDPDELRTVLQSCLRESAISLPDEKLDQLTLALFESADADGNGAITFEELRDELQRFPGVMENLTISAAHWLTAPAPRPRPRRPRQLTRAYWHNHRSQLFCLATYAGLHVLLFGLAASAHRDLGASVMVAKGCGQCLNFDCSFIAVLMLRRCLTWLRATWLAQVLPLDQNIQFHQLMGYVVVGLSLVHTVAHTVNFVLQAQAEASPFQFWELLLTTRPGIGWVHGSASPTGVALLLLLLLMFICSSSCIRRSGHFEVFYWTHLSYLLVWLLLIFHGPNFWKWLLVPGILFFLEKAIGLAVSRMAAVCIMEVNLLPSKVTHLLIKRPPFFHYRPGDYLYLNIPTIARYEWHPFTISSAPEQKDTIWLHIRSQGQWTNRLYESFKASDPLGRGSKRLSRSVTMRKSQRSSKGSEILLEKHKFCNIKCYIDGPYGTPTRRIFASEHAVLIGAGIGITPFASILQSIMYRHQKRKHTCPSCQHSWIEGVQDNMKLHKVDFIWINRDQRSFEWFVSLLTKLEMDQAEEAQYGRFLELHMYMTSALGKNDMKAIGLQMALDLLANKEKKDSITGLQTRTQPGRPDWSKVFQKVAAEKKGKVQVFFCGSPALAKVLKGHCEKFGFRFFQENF

Compound | composite z-score [1] | z-score [2] | z-score [3] | z-score [4] | z-score [5] | composite z-score [6] | composite z-score [7] | composite z-score [8] | composite z-score [9] | composite z-score [10] | z-score [11] | composite z-score [12] | z-score [13] | z-score [14] | z-score [15] | z-score [16] | z-score [17] | z-score [18] | z-score [19] | z-score [20]
C=C[C@H](C)[C@@H](O)c1ccc(OCCO)cc1 | -0.827 and -0.751 | -1.64 (inactive) and 0.216 (inactive) | 0.0711 (inactive) and -0.987 (inactive) | -0.883 (inactive) and 0.861 (inactive) | -0.783 (inactive) and -0.722 (inactive) | 0.129 and -0.772 | -0.37 and -0.208 | -1.96 and -1.8 | -2.09 and -1.25 | 0.134 and 0.524 | -0.454 (inactive) and -0.0821 (inactive) | -0.235 and -0.146 | 0.92 (inactive) and 1.14 (inactive) | 0.613 (inactive) and 0.0956 (inactive) | -0.642 (inactive) and -0.202 (inactive) | 0.232 (inactive) and 0.252 (inactive) | -0.248 and -0.5 | 0.149 (inactive) and -0.758 (inactive) | 0.101 (inactive) and -0.0609 (inactive) | 0.297 and 0.492
C[N+](C)(C)CCCCCCNC(=O)[C@H]1C[C@H]2C(=O)N[C@@H](CCCC[N+](C)(C)C)C(=O)N2[C@H]1c1ccc(O)cc1 | 0.0916 and 0.169 | -2.26 (inactive) and 0.0462 (inactive) | -0.978 (inactive) and -0.491 (inactive) | -1.22 (inactive) and 0.423 (inactive) | 0.188 (inactive) and -0.798 (inactive) | -0.52 and -0.486 | -0.131 and -0.0313 | -0.0883 and -0.172 | 0.0293 and -0.103 | 1.14 and 1.93 | 0.167 (inactive) and 0.234 (inactive) | -0.0523 and -0.127 | 0.453 (inactive) and 0.892 (inactive) | -1.12 (inactive) and 0.591 (inactive) | -1.11 (inactive) and -2.09 (inactive) | -1.46 (inactive) and 0.0065 (inactive) | 0.0304 and -0.109 | -1.5 (inactive) and 0.235 (inactive) | -0.479 (inactive) and 0.249 (inactive) | -3.22 and 0.0348
C=CCN(C(=O)C1N(CCOCCO)C(=O)C2C(C(=O)O)C3C=CC21O3)c1ccc(OC)cc1 (stereo not given) | -0.571 and -0.317 | -0.769 (inactive) and -0.89 (inactive) | 0.0762 (inactive) and 0.0838 (inactive) | 0.329 (inactive) and 0.463 (inactive) | 0.373 (inactive) and -0.121 (inactive) | -1.35 and -1.27 | -0.186 and -0.296 | -1.81 and -2.21 | -1.91 and -1.9 | -1.31 and -0.761 | 0.168 (inactive) and 0.839 (inactive) | -0.262 and -0.243 | -0.586 (inactive) and -1.15 (inactive) | 0.0933 (inactive) and -0.0778 (inactive) | -1.1 (inactive) and -0.285 (inactive) | -0.0612 (inactive) and -0.161 (inactive) | 1.4 and -0.338 | 0.073 (inactive) and 0.856 (inactive) | -0.509 (inactive) and -0.782 (inactive) | 0.624 and -0.275
CC(C)=NO[C@@H](C)c1cc(-c2c(C)cc(C)cc2C)no1 | -0.278 | -2.11 (inactive) | -1.37 (inactive) | 1.49 (inactive) | -0.49 (inactive) | 0.186 | -0.128 | 0.0381 | -0.281 | -0.104 | -2.27 (inactive) | -0.278 | 0.944 (inactive) | 0.371 (inactive) | 1.37 (inactive) | -1.23 (inactive) | 0.702 | -0.639 (inactive) | -1.28 (inactive) | -1.13
CC(C)=NOCc1ccc(-c2cn([C@@H]3COC[C@H]3O)nn2)cc1 | 0.184 | 0.164 (inactive) | 1.08 (inactive) | 1.47 (inactive) | 0.607 (inactive) | 0.562 | -0.128 | 0.538 | 0.162 | 0.169 | 0.164 (inactive) | -0.245 | 11.2 (active) | 0.536 (inactive) | -0.725 (inactive) | 0.296 (inactive) | -0.119 | 0.606 (inactive) | 0.0519 (inactive) | -0.388
C[C@@H]1CC[C@H]2C(=O)O[C@H](CN=[N+]=[N-])CN2[C@H]1c1ccc(Br)cc1 | -0.0328 and -0.216 | -2.85 (inactive) and -0.512 (inactive) | -0.203 (inactive) and -0.277 (inactive) | -0.162 (inactive) and 3.89 (inactive) | -0.177 (inactive) and -0.414 (inactive) | -0.167 and 0.0058 | 0.0232 and -0.154 | 0.225 and 0.372 | 0.455 and 0.101 | 0.286 and -0.196 | -1.87 (inactive) and -0.609 (inactive) | 0.0457 and -0.284 | -0.1 (inactive) and 2.08 (inactive) | 0.23 (inactive) and 1.03 (inactive) | 0.124 (inactive) and 0.564 (inactive) | -0.12 (inactive) and 0.491 (inactive) | -0.524 and -0.466 | 0.993 (inactive) and 0.995 (inactive) | -0.0537 (inactive) and -0.184 (inactive) | -0.124 and 0.779
CO[C@H]1COC(=O)CC=C[C@H](C)[C@H](OC)COC(=O)[C@@H](C)COC(=O)CC=C[C@@H]1C | -0.051 and -0.105 | 1.08 (inactive) and -0.441 (inactive) | -0.186 (inactive) and 0.0947 (inactive) | -0.116 (inactive) and -1.19 (inactive) | -0.689 (inactive) and -0.777 (inactive) | -0.313 and 0.0956 | -0.195 and -0.224 | 0.636 and 0.802 | 0.269 and 1.17 | 1.08 and 1.09 | 0.462 (inactive) and 0.63 (inactive) | -0.294 and -0.193 | -0.267 (inactive) and 0.565 (inactive) | -0.162 (inactive) and -0.455 (inactive) | -0.146 (inactive) and 0.4 (inactive) | -0.0153 (inactive) and 0.179 (inactive) | -0.0498 and 0.833 | 0.282 (inactive) and 1.16 (inactive) | 0.201 (inactive) and 0.589 (inactive) | -0.26 and 0.25
CC(C)CCN1CCc2nc(-c3ccccc3)c3c(c2C1)CO[C@@H](C)C3 | 0.0842 | 0.267 (inactive) | 0.268 (inactive) | 4.64 (inactive) | -0.44 (inactive) | 0.375 | 0.0173 | 0.509 | 0.471 | 0.827 | 0.842 (inactive) | 0.173 | 0.253 (inactive) | 0.145 (inactive) | -0.895 (inactive) | 0.0992 (inactive) | -0.768 | 1.12 (inactive) | 0.461 (inactive) | 0.427
C=C(C)C(=O)OC[C@@H]1CN2[C@@H](CC[C@@H](C)[C@@H]2c2ccc(Br)cc2)C(=O)O1 | -0.0892 | -0.0082 (inactive) | -1.58 (inactive) | 1.54 (inactive) | 0.11 (inactive) | -0.222 | -0.0895 | 0.457 | 0.231 | 0.605 | -0.181 (inactive) | 0.218 | 1.51 (inactive) | 0.0995 (inactive) | 0.289 (inactive) | 0.294 (inactive) | 0.525 | -0.29 (inactive) | 1 (inactive) | 0.481
CCCNC(=O)OC[C@H]1O[C@H](CCON=C(C)CCC(=O)OC[C@H]2O[C@H](C#Cc3ccccc3)C=C[C@@H]2Oc2ccc(C)cc2)C=C[C@@H]1Oc1ccc(OC)cc1 | -0.284 | -0.538 (inactive) | -0.145 (inactive) | -0.729 (inactive) | 0.872 (inactive) | 1.07 | -0.103 | -0.474 | -0.352 | 0.0277 | 0.181 (inactive) | -0.0917 | 0.77 (inactive) | 0.329 (inactive) | -0.107 (inactive) | 0.097 (inactive) | -0.591 | 0.333 (inactive) | 0.854 (inactive) | -0.746
O=c1n(-c2ccccc2)c(=O)n2n1CC[C@@H]1C(=NOC[C@@H](O)COCc3ccco3)[C@H]3O[C@H]3[C@@H](O)[C@@H]12 | 0.0145 and -0.152 | -2.38 (inactive) and 1.16 (inactive) | -0.58 (inactive) and 0.962 (inactive) | 0.875 (inactive) and -0.227 (inactive) | -0.218 (inactive) and 0.761 (inactive) | 0.312 and 0.0894 | -0.0963 and -0.0407 | 0.716 and 0.965 | 0.289 and 0.457 | 1.7 and 0.769 | -1.09 (inactive) and -0.282 (inactive) | -0.0464 and -0.0626 | 1.17 (inactive) and 0.288 (inactive) | -0.603 (inactive) and 0.191 (inactive) | 1.74 (inactive) and 0.238 (inactive) | -2.3 (inactive) and 0.0983 (inactive) | 0.473 and -0.975 | 1.06 (inactive) and 0.176 (inactive) | 0.113 (inactive) and -2.01 (inactive) | 1.33 and -0.41
